The source of these data is PubChem BioAssay (NCATS).

Assay [1] can be described thus: Cell Viability - MRC5 (AID 434; calls by dose curve;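 also: potency is read from the fitted curve at half-maximal effect; cells exposed to compound for 40 hours at 37 °C; potency reflects cytotoxicity seen as loss of intracellular ATP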). The settings on record: MRC5 lung fibroblast viability, qHTS. Put shortly: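 ATP luminescence read-out (CellTiter-Glo, 20 min RT) after 40 hr, 37 °C compound exposure of 1500 MRC5 cells/well. Data normalized to DMSO (basal) and 100 uM tamoxifen (100% inhibition); AC50 from standard Hill equation.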
The nature of assay [2]: Cell Viability - HUV-EC-C (AID 542).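 Also: cells exposed to compound for 40 hours; nearly all actives have a fitted effect of over 35% in size.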 Also: potency is read from the fitted curve at half-maximal effect. Particulars: HUV-EC-C endothelial cell viability, qHTS; series mostly up to 92.2 µM. The method in brief: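 Cells were seeded at 1000 per well and incubated 5 hr at 37 °C before compound addition. After 40 hr at 37 °C, CellTiter-Glo reagent was added for 20 min and luminescence read. AC50 values came from Hill-equation modelling.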
A short description of assay [3]: Cellular Toxicity (caspase-3) HepG2 (AID 654).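 Also: cells exposed to compound for 16 hours before reading; 0% = DMSO alone and 100% = caspase signal from 100 µM tamoxifen.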 The settings on record: HepG2 caspase-3 activation, luminescence; series mostly up to 92.2 µM. Put shortly: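 Caspase 3/7 activation in HepG2 is measured as rising luminescence after a 16 hr treatment at 37 °C. Values are scaled between DMSO basal and 100 uM tamoxifen, and AC50 is fitted with the Hill equation.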
Assay [4] can be described thus: Cellular Toxicity (caspase-3) HUV-EC-C (AID 656). The settings on record: HUV-EC-C cells, caspase-3 activation (apoptosis); series mostly up to 92.2 µM. The method in brief: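 Read-out: luminescence proportional to caspase 3/7 activity, measured 20 min after adding Caspase-Glo 3/7 reagent. Cells (HUV-EC-C) had received compound for 16 hr at 37°C. Increases relative to DMSO and 100 uM tamoxifen gave concentration-response AC50 values.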

A short description of assay [5]: Cellular Toxicity (caspase-3) MRC-5 (AID 659). The settings on record: MRC-5 cells, luminescence, normalized: DMSO 0%, 10 µM staurosporine 100%; series mostly up to 91.7 µM. The method in brief:
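MRC-5 fibroblasts, 1500/well; 16 h cpd, 37 °C; Caspase-Glo 3/7, 1 h RT; lumi read. Norm: DMSO = 0%, 10 uM staurosporine = 100%. Hill-fit AC50 from qHTS conc-response.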

Assay [6] can be described thus: Cellular Toxicity (caspase-3) SK-N-SH (AID 661). The settings on record: SK-N-SH caspase-3 activation, qHTS, DMSO as zero, staurosporine as full; series mostly up to 91.7 µM. Put shortly: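 Cells were seeded and incubated 5 hr at 37 °C, dosed with compound over a concentration range for 16 hr, then given Caspase-Glo 3/7 reagent for 1 hr at room temperature before luminescence reading.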
(In general: In qHTS, concentration-response curves come from the screen itself.)

Assay [7] can be described thus: Cellular Toxicity (caspase-3) Hek293 (AID 664).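 Also: cells exposed to compound for 16 h at 37 °C before readout.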 Particulars: HEK293 caspase-3 activation, DMSO = 0%, 100 µM tamoxifen = 100%; at 92.2 µM (top of the series). Put shortly: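 qHTS, HEK293 (human embryonic kidney), 16 h cpd exposure in complete medium. Caspase-3/7 activation = luminescence increase; normalized to DMSO/100 uM tamoxifen; Hill-fit AC50.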
The nature of assay [8]: Cellular Toxicity (caspase-3) N2a (AID 665).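 Also: compound exposure lasted 16 h at 37 °C before readout.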 The settings on record: N2a cells, luminescence, normalized: DMSO 0%, 10 µM staurosporine 100%; series mostly up to 92.2 µM. Put shortly:
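Caspase-3/7 activation, measured as increased luminescence from aminoluciferin release, is quantified in mouse N2a cells exposed to compounds for 16 h. Values are normalized to DMSO and 10 uM staurosporine, with AC50 derived by Hill modelling.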

The nature of assay [9]: Cellular Toxicity (caspase-3) NIH 3T3 (AID 666).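 Also: caspase signal read after 16 h compound exposure; 0% = DMSO basal and 100% = 100 µM tamoxifen stimulation.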 The settings on record: NIH 3T3 caspase-3 activation, apoptosis/toxicity, 0% DMSO, 100% is 100 µM tamoxifen; series mostly up to 92.2 µM. Put shortly:
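Cells were plated at 1000 per well and incubated 5 hr at 37°C, then compound was added for 16 hr. Caspase-Glo 3/7 reagent followed for 20 min at room temperature before luminescence was read.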

Assay [10] in a line: Cellular Toxicity (caspase-3) Renal Proximal Tubule (AID 667).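 Also: cells exposed to compound for 16 hours at 37 °C before detection.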 Particulars: renal proximal tubule cells, primary cells freshly taken from rat; Potency: caspase-3 activation; series mostly up to 91.7 µM. The method in brief:
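In qHTS format, rat primary proximal tubule cells seeded at 1000 per well are exposed to compounds for 16 hours at 37 °C. An increase in Caspase-Glo 3/7 luminescence indicates caspase activation.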

Assay [11] is described as follows: MultiTox-Fluor Cytotoxicity Assay - LYMP1-001 - Dead Cells (AID 946).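 Also: 0% = DMSO and 100% = tetraoctylammonium bromide.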 The settings on record: LYMP1-001 lymphoblastoid cells, dead-cell protease fluorescence; series mostly up to 92.2 µM. Put shortly:
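LYMP1-001 lymphoblastoid cells (2500/well) treated 16 h at 37 C. Dead-cell protease cleavage of bis-AAF-R110 read at Ex/Em 485/520. Normalized to DMSO and 15 uM tetraoctylammonium bromide; AC50 from Hill fits.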

The nature of assay [12]: MultiTox-Fluor Cytotoxicity Assay - LYMP1-003 - Dead Cells (AID 961).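 Also: 0% = DMSO and 100% = tetraoctylammonium bromide; nearly all actives have a fitted effect of over 70% in size.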 The settings on record: LYMP1-003 lymphoblastoid cells, dead-cell protease fluorescence; series mostly up to 92.2 µM. Put shortly: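 LYMP1-003 human lymphoblastoid cells (2500/well) exposed to compound 16 h at 37 C in complete medium; dead-cell protease read with bis-AAF-R110 fluorescence (Ex/Em 485/520) after 60 min at room temperature. Normalized to DMSO and 15 uM tetraoctylammonium bromide; AC50 from Hill fit.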

The nature of assay [13]: MultiTox-Fluor Cytotoxicity Assay - LYMP1-003 - Live Cells (AID 962).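 Also: 0% = DMSO only and full loss = 92 µM tetraoctylammonium bromide; cytotoxic hits lower the live-cell protease signal.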 The settings on record: LYMP1-003 lymphoblastoid cells, MultiTox-Fluor live-cell protease fluorescence; series mostly up to 92.2 µM. Put shortly: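 Acute cytotoxicity is scored as a drop in live-cell protease activity in human lymphoblastoid LYMP1-003 cells after 16 hr compound exposure at 37 C. AC50 values come from Hill-equation modelling of concentration-response data.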

Assay [14] in a line: Cell Viability - LYMP1-003 - Assay at 24 hr (AID 963).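 Also: plate controls were DMSO only for no effect and tetraoctylammonium bromide positive control for full effect.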 The settings on record: LYMP1-003 lymphoblastoid cell viability; series mostly up to 92.2 µM. Put shortly: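 Cytotoxicity is scored as a concentration-dependent fall in ATP-linked luciferase signal in human lymphoblastoid LYMP1-003 cells treated 24 hr at 37 C in complete culture medium.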
Assay [15] in a line: Cell Viability - LYMP1-002 - Assay at 24 hr (AID 993). Also: % is scaled to controls: 0 for no effect and ±100 for the full control effect. The settings on record: LYMP1-002 lymphoblastoid cells viability; series mostly up to 92.2 µM. The method in brief:
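Acute toxicity is measured as concentration-dependent loss of cellular ATP in a human lymphoblastoid line (Coriell LYMP1-002) after 24 h treatment in complete medium. ATP is quantified by luciferase luminescence and AC50 derived by Hill modelling.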

A short description of assay [16]: qHTS Assay for Identification of Small Molecule Inducers of Hypoxia Response (AID 2120; active = well fitted curve in the direction sought with a large enough effect in the signal ratio, with a control signal flat, not every such curve was filed as active; the % refers to the signal ratio; also: 0% is about no effect). The settings on record: hypoxia response reporter cells, beta-lactamase ratio readout; series mostly up to 104 µM. The method in brief:
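Cell-based qHTS for reporter induction: hypoxia response element controlled beta-lactamase in ME-180 cells. Compounds incubated 17 h at 37 degrees C; activity from blue/green (460/530 nm) ratio, inducers ranked by AC50.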

Assay [17] concerns the target Peroxisome proliferator-activated receptor alpha (Homo sapiens) (UniProt Q07869). Description: qHTS assay for small molecule agonists of the peroxisome proliferator-activated receptor alpha (PPARalpha) signaling pathway (AID 651778). Also: % of control where 0% means no effect. The settings on record: PathHunter PPARalpha complementation, chemiluminescence, 6 h; max response: stronger effect = higher value. Put shortly: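 Enzyme-fragment complementation assay in which ligand-bound PPARalpha translocates and forms an active enzyme that generates chemiluminescence. Cells were plated overnight, exposed to compound for 6 hr at 37 C, and then given detection reagent for 60 min at room temperature.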

Assay [18] can be described thus: qHTS assay for small molecule agonists of the antioxidant response element (ARE) signaling pathway measured by Nrf2-dependant transcriptional activity - cell viability counter screen (AID 720653; active = well fitted curve in the direction sought with a large enough effect in the repeat runs; an effect the other way counts as inactive or inconclusive; also: % is scaled to controls: 0 for no effect and ±100 for the full control effect). The settings on record: ARE-bla HepG2 viability, CellTiter-Glo ATP luminescence, 16 h; max response: stronger effect = lower value. Put shortly:
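ARE-bla HepG2 cells treated with compounds for 16 h at 37C; this counter screen measures viability as intracellular ATP by CellTiter-Glo luminescence after 30 min at room temperature.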

A short description of assay [19]: qHTS assay for cell viability of HEK293 cells (AID 743288). Also: nearly all actives have a fitted effect of over 50% in size. Also: potency is read from the fitted curve at half-maximal effect. As to max response: % is scaled to controls: 0 for no effect and ±100 for the full control effect. The settings on record: ATP luminescence (CellTiter-Glo), 18 h; max response: stronger effect = lower value. Put shortly:
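Quantitative high-throughput screen: compounds were pinned onto parental HEK293 cells (2,000 per well) after a minimum 5 h settling at 37 C, incubated 18 h at 37 C, and intracellular ATP measured by luciferase luminescence.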

Assay [20] is described as follows: qHTS assay for cell viability of the p53RE-bla HCT-116 cell line (AID 743292). Also: nearly all actives have a fitted effect of over 55% in size. Also: potency is read from the fitted curve at half-maximal effect. The settings on record: p53RE-bla HCT-116 viability, ATP luminescence, 16 h; series mostly up to 95 µM. The method in brief: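 ATP-based luminescence, 16 h compound exposure at 37 C, p53RE-bla HCT-116 cells at 4,000/well.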

Molecules are shown by their SMILES. “And” between values parts separate entries of the source, which are not always exact repeats. Equal values may be shown once. Unmarked numbers belong to inactive results. Inconclusive results are not listed. The source made the active and inactive calls. Unless noted, calls follow the shape of the dose curve; as a rule, active = well fitted curve in the direction sought with a large enough effect; inconclusive = small, poorly fitted or top-dose-only effect, or another doubt; inactive = no such curve, though single readings can be large; an effect the other way counts as inactive or inconclusive.

Chain of Peroxisome proliferator-activated receptor alpha (Homo sapiens) (Q07869 whole entry, looked up, the tested form may be a part): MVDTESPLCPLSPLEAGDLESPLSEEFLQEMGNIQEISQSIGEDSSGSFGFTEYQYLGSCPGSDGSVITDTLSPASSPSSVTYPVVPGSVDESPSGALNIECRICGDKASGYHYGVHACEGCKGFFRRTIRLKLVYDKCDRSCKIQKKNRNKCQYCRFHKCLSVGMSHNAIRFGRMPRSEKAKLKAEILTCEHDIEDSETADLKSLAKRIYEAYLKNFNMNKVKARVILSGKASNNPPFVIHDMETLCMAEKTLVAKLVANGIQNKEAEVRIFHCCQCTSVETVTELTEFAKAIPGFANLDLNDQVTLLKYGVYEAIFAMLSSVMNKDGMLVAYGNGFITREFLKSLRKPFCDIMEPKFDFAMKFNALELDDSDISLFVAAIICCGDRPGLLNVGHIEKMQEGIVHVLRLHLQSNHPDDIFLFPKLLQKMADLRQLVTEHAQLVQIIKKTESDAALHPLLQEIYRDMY

In the case of `CCc1ccc(C(c2ccc(CC)cc2)C(Cl)Cl)cc1`, in [1], the Potency is over 92 µM. Besides, the Potency result in assay [2], in assay [3], in assay [4], in assay [10], in [11] and in [12] was “inactive” each time. The Potency result in assay [13], in [14], in [15], in [16] and in assay [20] was “inactive” in each case. Moreover, the compound was classed as inactive in [5], in assay [6], in assay [8] and in assay [9]. Moreover, the caspase-3 activation in [7] is 1.15%. The max response was -1.02% in assay [17], -5.77% in assay [18] and -18.5% in [19].
As to `O=[N+]([O-])c1cc(N(CCO)CCO)ccc1NCCO`, the Potency in assay [1] is 67.7 µM; in [19] it was 44.7 µM (active). In addition, the Potency entry in assay [3], in assay [4], in assay [10], in [11], in [12] and in [13] was “inactive” in each case. Moreover, the Potency entry in [14], in [16] and in assay [20] was “inactive” throughout. Further, the call in assay [5], in assay [6], in assay [8] and in assay [9] was inactive. Also, in [7], the caspase-3 activation was -3.81%. Besides, the max response in assay [17] is -11.2% and -4.73%; in assay [18] it was -24.7%.
On to `Cc1c(C(=O)O)c(O)cc2c1C(=O)c1c(O)c([C@H]3O[C@H](CO)[C@@H](O)[C@H](O)[C@H]3O)c(O)c(O)c1C2=O`, for which the Potency in [2] is 31.6 µM (active); in assay [20], 44.7 µM (active). For the same compound, the Potency entry in assay [3], in assay [4], in [10], in [11], in assay [12] and in assay [13] was “inactive” each time. In addition, in assay [16], the Potency entry is “inactive”. The result in assay [5], in assay [6], in assay [8] and in assay [9] was inactive. The caspase-3 activation in assay [7] is -3.17%. For the same compound, the max response in assay [17] is -8.63%.
On to `CCCCC(CC)COP(=O)(OCC(CC)CCCC)OCC(CC)CCCC` (configuration not stated), for which the Potency in assay [1] was over 92 µM. For the same compound, the Potency result in assay [2], in assay [3], in assay [4], in assay [10], in assay [11] and in assay [12] was “inactive” throughout. The Potency entry in assay [13], in assay [14], in assay [15], in [16] and in assay [20] was “inactive” in each case. The call in assay [5], in assay [6], in assay [8] and in [9] was inactive. In addition, the caspase-3 activation in assay [7] was 2.89%. The max response in [17] was -6.02%; in [18] it was -10.8%; in [19], -14.3%.
Regarding `Nc1ccc2c(c1)C(=O)c1ccccc1C2=O`, the Potency in [1] was over 92 µM; in assay [2] it was 31.6 µM (active). The Potency entry in assay [3], in assay [4], in assay [10], in assay [11], in [12] and in assay [13] was “inactive” each time. Further, the Potency result in assay [14], in assay [15], in [16] and in [20] was “inactive” in each case. Also, the compound was called inactive in assay [5], in assay [6] and in assay [8]. Moreover, in [7], the caspase-3 activation is -8.84%. Besides, the max response in assay [17] is -6.61% and 0.0151%; in [18] it was -14.7% and -7.62%; in assay [19], -13.3% and -4.81%.
